Results taken from the supplement of paper PMC3414501.
Counter-ions that a name gives are not always drawn.

Columns and labels:
[1] = test system: S. cerevisiae SK1 pCDA2-eGFP (USY613), sporulating; test: CDA2-GFP sporulation assay sensitivity score (z-score vs DMSO controls); higher = stronger inhibition of sporulation, active = hit call of the paper;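 further: active if sensitivity score above 5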
[2] = test system: S. cerevisiae NKY1551 his4x/his4B, sporulating; test: HIS4 meiotic recombination assay sensitivity score (z-score vs DMSO controls); higher = stronger inhibition of sporulation/recombination, active = hit call of the paper;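 further: active if sensitivity score above 5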
[3] = test system: S. cerevisiae AD1-9 (efflux-pump deficient), vegetative growth in YPD; test: growth sensitivity score (doubling time z-score vs DMSO controls); higher = slower growth, strongly negative scores also mark growth inhibition (complete suppression), active = hit call of the paper
Summary of the method: (§1)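 Saccharomyces cerevisiae strains BY4741 and AD1-9 were seeded in rich medium in microtiter plates at an OD600 of 0.065. Compounds were added at a 1:100 dilution of DMSO stock. Optical density was read every 15 min for 24 hours on a Tecan GENios reader. Average doubling time was the time taken to reach a set generation point divided by generation number, and the growth sensitivity score was (compound mean − DMSO-control mean)/DMSO-control SD, using eight DMSO controls per experiment.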

[4] = test system: S. cerevisiae BY4741 (wild-type), vegetative growth in YPD; test: as above
Summary of the method: as §1

Row | SMILES | CDA2-GFP sporulation assay sensitivity score [1] | HIS4 meiotic recombination assay sensitivity score [2] | growth sensitivity score [3] | growth sensitivity score [4]
1 | CC(C)NCC(O)COc1ccc(COCCOC(C)C)cc1 (centres undefined) [Bisoprolol fumarate] (stock concentration (mM, diluted 1:100): 8.5) | 0.16 (inactive) | -0.11 (inactive) | -0.36 (inactive) | 0.65 (inactive)
2 | CCN(CC)C(=S)SSC(=S)N(CC)CC [Tetraethylthiuram disulfide] (stock concentration (mM, diluted 1:100): 10) | -1.5 (inactive) | -2.95 (inactive) |  | 
3 | C#C[C@]1(O)CC[C@H]2[C@@H]3CCc4cc(O)ccc4[C@H]3CC[C@@]21C [Ethynylestradiol] (stock concentration (mM, diluted 1:100): 10) | 6.44 (inactive) | -1.32 (inactive) | 229 (active) | 2.85 (active)
4 | C[C@H](CCC(=O)O)[C@H]1CC[C@H]2[C@@H]3C(=O)C[C@@H]4CC(=O)CC[C@]4(C)[C@H]3CC(=O)[C@]12C [Dehydrocholic acid] (stock concentration (mM, diluted 1:100): 10) | 0.09 (inactive) | -0.93 (inactive) | -1.13 (inactive) | -0.69 (inactive)
5 | NC(N)=Nc1nc(CSCC/C(N)=N/S(N)(=O)=O)cs1 [Famotidine] (stock concentration (mM, diluted 1:100): 10) | 0.3 (inactive) | -0.42 (inactive) | -2.06 | -0.98 (inactive)
6 | Nc1ncnc2c1ncn2[C@@H]1O[C@H](CO)C[C@@H]1O [3-Deoxydenosine] (stock concentration (mM, diluted 1:100): 10) | 19.9 (active) | 7.05 (active) | 110 (active) | 1.06 (inactive)
7 | CCN1CCC[C@H]1CNC(=O)c1cc(S(N)(=O)=O)ccc1OC [Levosulpiride] (stock concentration (mM, diluted 1:100): 10) | 0.11 (inactive) | 0.77 (inactive) | -0.24 (inactive) | 0.25 (inactive)
8 | CCc1ccc(CCOc2ccc(CC3SC(=O)NC3=O)cc2)nc1 (centres undefined) [Pioglitazone hydrochloride] (stock concentration (mM, diluted 1:100): 9.1) | 2.87 (inactive) | 0.36 (inactive) | -1.03 (inactive) | -0.08 (inactive)
9 | CNC(=N)NCCC[C@H](N)C(=O)O [omega-N-Methylarginine] (stock concentration (mM, diluted 1:100): 9.3) | 1.34 (inactive) | -0.29 (inactive) | -3.59 | -0.56 (inactive)
10 | COC(=O)Nc1nc2cc(C(=O)c3ccc(F)cc3)ccc2[nH]1 [Flubendazole] (stock concentration (mM, diluted 1:100): 10) | 0.4 (inactive) | -2.01 (inactive) | 12.3 (active) | 2.6 (active)
11 | CC[C@H]1OC(=O)[C@H](C)[C@@H](O[C@H]2C[C@@](C)(OC)[C@@H](O)[C@H](C)O2)[C@H](C)[C@@H](O[C@@H]2O[C@H](C)C[C@H](N(C)C)[C@H]2O)[C@](C)(OC)C[C@@H](C)C(=O)[C@H](C)[C@@H](O)[C@]1(C)O [Clarithromycin] (stock concentration (mM, diluted 1:100): 10) | -0.51 (inactive) | -1.54 (inactive) | -1.97 (inactive) | 1.37 (inactive)
12 | COc1ccc2c3c1O[C@H]1C[C@@H](O)C=C[C@@]31CCN(C)C2 [Galanthamine] (stock concentration (mM, diluted 1:100): 8.8) | -0.36 (inactive) | -0.9 (inactive) | -1.27 (inactive) | 0.11 (inactive)
13 | CN(C/C=C/C#CC(C)(C)C)Cc1cccc2ccccc12 [Terbinafine hydrochloride] (stock concentration (mM, diluted 1:100): 8.9) | -2.07 (inactive) | -0.72 (inactive) | 30.1 (active) | 93.8 (active)
14 | Cc1c(O)cccc1C(=O)N[C@@H](CSc1ccccc1)[C@H](O)CN1C[C@H]2CCCC[C@H]2C[C@H]1C(=O)NC(C)(C)C [Nelfinavir mesylate] (stock concentration (mM, diluted 1:100): 8.6) | 4.48 (inactive) | 0.21 (inactive) | 16.2 (active) | 0.56 (inactive)
